Laboratory results from PubChem BioAssay AID1159580 (chemical genetic matrix, 2015).
Values joined by “and” are separate entries in the source; they are usually repeats but may differ in a detail not shown here. Equal entries are not always repeated. Among all 5,500 compounds or so, about 2,000 (36%) were called active. Another 18% or so got no clear call; they are omitted. Cut-off read from the data, not from the text of the source: active = normalized growth mostly below about 0.91 (no sharp cut-off); inconclusive = no clear call, values can overlap the other calls; inactive = mostly above about 0.92. The list shows a part of the results.

Experiment: chemical genetic growth profiling, strain panel (AID 1159580);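 note: tested at 20 µM; growth read once vehicle control cultures reached saturation at 30 °C; 1 = growth at the plate median or of vehicle wells; lower values mean less growth of the strain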
Settings: S. cerevisiae deletion strains, growth OD

Measured: normalized growth

C#C[C@]1(O)CCC2C3CCC4=C(CCC(=O)C4)C3CC[C@@]21C (some centres undefined)
active: locus YDR137W, strain rgp1, stronger effect = lower value 0.807
inactive: locus YAL021C, strain ccr4, stronger effect = lower value 0.992 | locus YAL026C, strain drs2, stronger effect = lower value 0.942 | locus YAL030W, strain snc1, stronger effect = lower value 0.987 | locus YBL061C, strain skt5, stronger effect = lower value 0.993 | locus YBR009C, strain hhf1, stronger effect = lower value 0.941 | locus YBR021W, strain FUR4, stronger effect = lower value 0.977 | locus YBR023C, strain chs3, stronger effect = lower value 0.986 | locus YBR171W, strain sec66, stronger effect = lower value 0.974 | locus YBR229C, strain ROT2, stronger effect = lower value 1.01 | locus YBR231C, strain swc5, stronger effect = lower value 1 | locus YBR279W, strain paf1, stronger effect = lower value 0.982 | locus YCL011C, strain gbp2, stronger effect = lower value 0.98 | locus YCL016C, strain dcc1, stronger effect = lower value 0.994 | locus YCL029C, strain bik1, stronger effect = lower value 1.01 | locus YCL061C, strain MRC1, stronger effect = lower value 0.971 | locus YCL069W, strain vba3, stronger effect = lower value 0.973 | locus YCR088W, strain abp1, stronger effect = lower value 0.986 | locus YDL005C, strain med2, stronger effect = lower value 0.982 | locus YDL035C, strain GPR1, stronger effect = lower value 0.964 | locus YDL040C, strain nat1, stronger effect = lower value 0.989 | locus YDL074C, strain BRE1, stronger effect = lower value 1.03 | locus YDL101C, strain DUN1, stronger effect = lower value 1 | locus YDL134C, strain PPH21, stronger effect = lower value 0.981 | locus YDL185W, strain tfp1, stronger effect = lower value 1 | locus YDL192W, strain arf1, stronger effect = lower value 1.01 | locus YDR001C, strain nth1, stronger effect = lower value 0.983 | locus YDR069C, strain doa4, stronger effect = lower value 0.97 | locus YDR101C, strain arx1, stronger effect = lower value 0.984 | locus YDR150W, strain NUM1, stronger effect = lower value 1.03 | locus YDR159W, strain sac3, stronger effect = lower value 0.915 | locus YDR162C, strain NBP2, stronger effect = lower value 1.02 | locus YDR195W, strain ref2 1.07 | locus YDR297W, strain sur2, stronger effect = lower value 0.985 | locus YDR318W, strain mcm21, stronger effect = lower value 0.98 | locus YDR334W, strain swr1, stronger effect = lower value 0.996 | locus YDR335W, strain msn5, stronger effect = lower value 0.97 | locus YDR388W, stronger effect = lower value 1 | locus YDR392W, strain spt3, stronger effect = lower value 0.761 | locus YDR502C, strain sam2, stronger effect = lower value 0.985 | locus YEL003W, strain gim4, stronger effect = lower value 0.971 | locus YEL037C, strain rad23, stronger effect = lower value 0.98 | locus YEL061C, strain CIN8 (second series), stronger effect = lower value 0.969 | locus YEL061C, strain CIN8, stronger effect = lower value 1.02 | locus YER015W, strain faa2, stronger effect = lower value 0.994 | locus YER016W, strain bim1, stronger effect = lower value 0.976 | locus YER110C, stronger effect = lower value 1 | locus YER111C, strain swi4, stronger effect = lower value 1 | locus YER155C, strain BEM2 (second series), stronger effect = lower value 0.974 | locus YER155C, strain BEM2, stronger effect = lower value 1.02 | locus YER167W, strain BCK2, stronger effect = lower value 1.01 | locus YFR010W, strain ubp6, stronger effect = lower value 0.98 | locus YGL078C, strain dbp3, stronger effect = lower value 0.995 | locus YGL086W, strain mad1, stronger effect = lower value 0.99 | locus YGL167C, strain pmr1, stronger effect = lower value 0.984 | locus YGL173C, strain kem1, stronger effect = lower value 0.957 | locus YGL227W, strain vid30, stronger effect = lower value 0.98 | locus YGL240W, strain doc1, stronger effect = lower value 0.949 | locus YGL248W, strain PDE1, stronger effect = lower value 1 | locus YGL253W, strain hxk2, stronger effect = lower value 0.962 | locus YGR135W, strain pre9, stronger effect = lower value 0.981 | locus YGR252W, strain gcn5, stronger effect = lower value 0.893 | locus YHR013C, strain ard1, stronger effect = lower value 0.965 | locus YHR027C, strain rpn1, stronger effect = lower value 0.984 | locus YHR030C, strain SLT2, stronger effect = lower value 1.03 and 0.904 | locus YHR079C, strain IRE1 (second series), stronger effect = lower value 0.999 | locus YHR079C, strain IRE1, stronger effect = lower value 0.873 | locus YHR094C, strain hxt1, stronger effect = lower value 0.997 | locus YHR129C, strain ARP1, stronger effect = lower value 1.02 | locus YHR142W, strain chs7, stronger effect = lower value 0.921 | locus YHR200W, strain rpn10, stronger effect = lower value 1 | locus YIL066C, strain RNR3, stronger effect = lower value 1.02 | locus YIL073C, strain SPO22, stronger effect = lower value 0.968 | locus YIL125W, strain kgd1, stronger effect = lower value 1 | locus YIR030C, strain dcg1, stronger effect = lower value 1.02 | locus YJL092W, strain hpr5, stronger effect = lower value 0.986 | locus YJL095W, strain BCK1 (second series), stronger effect = lower value 0.991 | locus YJL095W, strain BCK1, stronger effect = lower value 0.979 and 0.922 | locus YJL115W, strain asf1, stronger effect = lower value 0.975 | locus YJL129C, strain trk1, stronger effect = lower value 0.884 | locus YJL134W, strain LCB3, stronger effect = lower value 1.02 | locus YJL154C, strain vps35, stronger effect = lower value 0.97 | locus YJL164C, strain tpk1, stronger effect = lower value 0.949 | locus YJL166W, strain qcr8, stronger effect = lower value 0.97 | locus YJL168C, strain set2, stronger effect = lower value 1 | locus YJL187C, strain SWE1 (second series), stronger effect = lower value 1.01 | locus YJL187C, strain SWE1, stronger effect = lower value 0.981 | locus YJR043C, strain POL32, stronger effect = lower value 1.02 | locus YJR066W, strain TOR1, stronger effect = lower value 0.886
